# In publication PMC7862700, “An all-to-all approach to the identification of sequence-specific readers for epigenetic DNA modifications on cytosine”:
# Columns and labels:
# Experiment in all cases: DAPPL (digital affinity profiling via proximity ligation, sequencing); 10 mM Tris-HCl pH 7.5, 50 mM NaCl, 1 mM DTT, 4% glycerol, room temperature, 30 min; GST-TFs on glutathione beads, 16-mer random dsDNA library, 0.1% formaldehyde crosslink after washing; high values mean tight binding
# FLI1 = target: T1, FLI1 (Homo sapiens, UniProt Q01543 1-452); settings: protein: recombinant; tags: N-terminal GST; dsDNA, one strand shown
# T1 sequence: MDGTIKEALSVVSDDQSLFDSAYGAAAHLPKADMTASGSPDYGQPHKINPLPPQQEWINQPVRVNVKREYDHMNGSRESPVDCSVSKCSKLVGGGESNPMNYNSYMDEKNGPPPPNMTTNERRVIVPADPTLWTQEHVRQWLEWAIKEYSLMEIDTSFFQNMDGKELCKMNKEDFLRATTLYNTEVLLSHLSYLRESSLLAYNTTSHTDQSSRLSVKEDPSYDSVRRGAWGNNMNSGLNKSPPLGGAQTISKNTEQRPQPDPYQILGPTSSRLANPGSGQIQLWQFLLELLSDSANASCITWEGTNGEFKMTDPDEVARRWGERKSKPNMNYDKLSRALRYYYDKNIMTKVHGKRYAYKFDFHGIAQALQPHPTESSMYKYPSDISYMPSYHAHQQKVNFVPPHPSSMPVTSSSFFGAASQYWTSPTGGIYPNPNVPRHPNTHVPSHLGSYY
# Summary of the method: (§1)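 Binding signal is given per hexamer as its read frequency for a factor divided by its frequency in the tag-only sample. GST-fused human transcription factors were expressed in yeast, captured on glutathione beads, barcoded with DNA and pooled with that sample, then incubated with 200 nmole of a 16-mer random double-stranded DNA library in Tris/NaCl/DTT/glycerol buffer for 30 min at room temperature. The pools were then washed, crosslinked, proximity-ligated, amplified by PCR and sequenced on an Illumina NextSeq500.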
# ELK1 = target: T2, ELK1 (Homo sapiens, UniProt P19419 1-428); settings: protein: recombinant; tags: N-terminal GST; dsDNA, one strand shown
# T2 sequence: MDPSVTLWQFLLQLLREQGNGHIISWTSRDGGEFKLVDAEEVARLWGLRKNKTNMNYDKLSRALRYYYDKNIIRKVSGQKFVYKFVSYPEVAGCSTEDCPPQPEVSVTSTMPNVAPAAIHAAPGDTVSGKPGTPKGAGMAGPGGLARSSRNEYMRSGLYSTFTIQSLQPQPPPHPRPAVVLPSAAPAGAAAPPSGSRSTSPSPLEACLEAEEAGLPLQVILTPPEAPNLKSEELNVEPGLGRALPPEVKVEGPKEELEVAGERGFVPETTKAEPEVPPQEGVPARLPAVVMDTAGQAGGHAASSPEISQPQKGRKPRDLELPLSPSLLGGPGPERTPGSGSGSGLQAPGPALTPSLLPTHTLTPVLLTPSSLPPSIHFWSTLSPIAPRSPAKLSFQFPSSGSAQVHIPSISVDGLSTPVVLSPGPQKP
# Summary of the method: as §1
# GABPA = target: T3, GABPA (Homo sapiens, UniProt Q06546 1-454); settings: protein: recombinant; tags: N-terminal GST; dsDNA, one strand shown
# T3 sequence: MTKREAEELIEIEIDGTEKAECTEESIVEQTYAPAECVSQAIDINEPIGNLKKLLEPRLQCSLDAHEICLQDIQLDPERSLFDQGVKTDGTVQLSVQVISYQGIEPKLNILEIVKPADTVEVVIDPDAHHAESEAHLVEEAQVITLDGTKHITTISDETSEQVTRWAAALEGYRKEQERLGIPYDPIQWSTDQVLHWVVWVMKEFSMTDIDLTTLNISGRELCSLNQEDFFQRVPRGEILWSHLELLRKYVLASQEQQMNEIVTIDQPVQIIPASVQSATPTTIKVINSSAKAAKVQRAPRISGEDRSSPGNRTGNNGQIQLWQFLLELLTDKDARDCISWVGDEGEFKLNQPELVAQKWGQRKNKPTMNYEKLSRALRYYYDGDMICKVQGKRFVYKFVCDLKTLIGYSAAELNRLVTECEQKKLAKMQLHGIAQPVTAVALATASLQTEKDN
# Summary of the method: as §1
# ERG = target: T4, ERG (Homo sapiens, UniProt P11308 1-479); settings: protein: recombinant; tags: N-terminal GST; dsDNA, one strand shown
# T4 sequence: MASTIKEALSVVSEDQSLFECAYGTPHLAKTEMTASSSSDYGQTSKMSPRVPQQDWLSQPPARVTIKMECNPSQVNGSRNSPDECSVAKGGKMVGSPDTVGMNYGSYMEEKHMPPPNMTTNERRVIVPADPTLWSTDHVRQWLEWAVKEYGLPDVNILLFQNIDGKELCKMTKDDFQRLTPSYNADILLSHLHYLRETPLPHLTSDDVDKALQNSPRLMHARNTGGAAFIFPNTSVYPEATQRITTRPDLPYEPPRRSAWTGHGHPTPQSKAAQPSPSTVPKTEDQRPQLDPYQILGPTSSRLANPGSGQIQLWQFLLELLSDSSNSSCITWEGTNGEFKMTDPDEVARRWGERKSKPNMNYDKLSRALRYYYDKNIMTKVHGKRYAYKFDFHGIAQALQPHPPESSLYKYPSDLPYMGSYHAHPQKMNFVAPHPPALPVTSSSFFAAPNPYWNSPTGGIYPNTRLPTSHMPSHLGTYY
# Summary of the method: as §1
# ELF1 = ELF1 (Homo sapiens, UniProt P32519 1-619); settings: protein: recombinant; tags: N-terminal GST; dsDNA, one strand shown
# Summary of the method: as §1
# EHF = target: T5, EHF (Homo sapiens, UniProt Q9NZC4 1-300); settings: protein: recombinant; tags: N-terminal GST; dsDNA, one strand shown
# T5 sequence: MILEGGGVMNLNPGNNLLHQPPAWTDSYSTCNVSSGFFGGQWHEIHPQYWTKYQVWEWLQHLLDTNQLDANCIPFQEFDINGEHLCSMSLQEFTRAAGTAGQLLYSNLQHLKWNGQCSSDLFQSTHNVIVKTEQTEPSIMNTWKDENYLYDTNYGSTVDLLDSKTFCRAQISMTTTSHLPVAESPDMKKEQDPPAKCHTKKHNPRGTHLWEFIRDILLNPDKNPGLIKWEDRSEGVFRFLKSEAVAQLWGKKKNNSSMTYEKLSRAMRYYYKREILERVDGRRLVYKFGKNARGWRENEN
# Summary of the method: as §1
# SPI1 = SPI1 (Homo sapiens, UniProt P17947 1-270); settings: protein: recombinant; tags: N-terminal GST; dsDNA, one strand shown
# Summary of the method: as §1
# SPIB = SPIB (Homo sapiens, UniProt Q01892 1-262); settings: protein: recombinant; tags: N-terminal GST; dsDNA, one strand shown
# Summary of the method: as §1
# ELK3 = target: T6, ELK3 (Homo sapiens, UniProt P41970 1-407); settings: protein: recombinant; tags: N-terminal GST; dsDNA, one strand shown
# T6 sequence: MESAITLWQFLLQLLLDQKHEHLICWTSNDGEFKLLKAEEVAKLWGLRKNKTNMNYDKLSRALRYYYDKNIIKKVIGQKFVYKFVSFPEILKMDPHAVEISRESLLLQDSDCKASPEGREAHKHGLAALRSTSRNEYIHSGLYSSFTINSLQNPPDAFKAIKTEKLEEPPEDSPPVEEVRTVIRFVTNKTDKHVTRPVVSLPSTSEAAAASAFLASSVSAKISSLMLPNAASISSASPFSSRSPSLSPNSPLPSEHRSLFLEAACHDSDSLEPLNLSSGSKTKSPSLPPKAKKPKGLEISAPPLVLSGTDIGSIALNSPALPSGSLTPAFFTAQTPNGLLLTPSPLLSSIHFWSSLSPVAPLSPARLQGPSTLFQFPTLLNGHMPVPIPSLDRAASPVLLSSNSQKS
# Summary of the method: as §1
# FEV = target: T7, FEV (Homo sapiens, UniProt Q99581 1-238); settings: protein: recombinant; tags: N-terminal GST; dsDNA, one strand shown
# T7 sequence: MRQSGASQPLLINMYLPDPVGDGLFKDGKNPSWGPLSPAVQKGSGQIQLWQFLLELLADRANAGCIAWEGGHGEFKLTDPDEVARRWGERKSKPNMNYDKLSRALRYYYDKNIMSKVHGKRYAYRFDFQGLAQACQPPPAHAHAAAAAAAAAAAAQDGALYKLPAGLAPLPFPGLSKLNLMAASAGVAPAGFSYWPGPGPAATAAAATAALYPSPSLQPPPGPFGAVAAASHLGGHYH
# Summary of the method: as §1
# ETV5 = ETV5 (Homo sapiens, UniProt P41161 1-510); settings: protein: recombinant; tags: N-terminal GST; dsDNA, one strand shown
# Summary of the method: as §1
# HSF1 = HSF1 (Homo sapiens, UniProt Q00613 1-529); settings: protein: recombinant; tags: N-terminal GST; chain copies: 3; dsDNA, one strand shown
# Summary of the method: as §1
# SPIC = target: T8, SPIC (Homo sapiens, UniProt Q8N5J4 1-248); settings: protein: recombinant; tags: N-terminal GST; dsDNA, one strand shown
# T8 sequence: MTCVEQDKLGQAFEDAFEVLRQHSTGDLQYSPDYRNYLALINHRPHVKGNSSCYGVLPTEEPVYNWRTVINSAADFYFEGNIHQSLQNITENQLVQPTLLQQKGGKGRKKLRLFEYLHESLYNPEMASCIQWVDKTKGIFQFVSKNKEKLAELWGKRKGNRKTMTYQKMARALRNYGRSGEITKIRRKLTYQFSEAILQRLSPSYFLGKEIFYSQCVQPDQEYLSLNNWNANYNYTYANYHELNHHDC
# Summary of the method: as §1
# ELF4 = ELF4 (Homo sapiens, UniProt Q99607 1-663); settings: protein: recombinant; tags: N-terminal GST; dsDNA, one strand shown
# Summary of the method: as §1
# ELK4 = target: T9, ELK4 (Homo sapiens, UniProt P28324-2 1-405); settings: protein: recombinant; tags: N-terminal GST; dsDNA, one strand shown
# T9 sequence: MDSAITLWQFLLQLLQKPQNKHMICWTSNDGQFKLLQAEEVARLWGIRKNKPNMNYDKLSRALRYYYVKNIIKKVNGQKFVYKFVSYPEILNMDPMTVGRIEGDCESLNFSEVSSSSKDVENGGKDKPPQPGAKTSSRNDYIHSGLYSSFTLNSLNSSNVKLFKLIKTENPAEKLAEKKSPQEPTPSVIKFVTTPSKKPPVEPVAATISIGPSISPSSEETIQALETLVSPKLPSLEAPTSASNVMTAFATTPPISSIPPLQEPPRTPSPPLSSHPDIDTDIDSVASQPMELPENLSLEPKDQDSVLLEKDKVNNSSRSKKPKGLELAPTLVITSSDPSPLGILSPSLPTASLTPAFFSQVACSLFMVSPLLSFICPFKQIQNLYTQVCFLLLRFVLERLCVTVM
# Summary of the method: as §1
# ETV2 = target: T10, ETV2 (Homo sapiens, UniProt O00321 1-342); settings: protein: recombinant; tags: N-terminal GST; dsDNA, one strand shown
# T10 sequence: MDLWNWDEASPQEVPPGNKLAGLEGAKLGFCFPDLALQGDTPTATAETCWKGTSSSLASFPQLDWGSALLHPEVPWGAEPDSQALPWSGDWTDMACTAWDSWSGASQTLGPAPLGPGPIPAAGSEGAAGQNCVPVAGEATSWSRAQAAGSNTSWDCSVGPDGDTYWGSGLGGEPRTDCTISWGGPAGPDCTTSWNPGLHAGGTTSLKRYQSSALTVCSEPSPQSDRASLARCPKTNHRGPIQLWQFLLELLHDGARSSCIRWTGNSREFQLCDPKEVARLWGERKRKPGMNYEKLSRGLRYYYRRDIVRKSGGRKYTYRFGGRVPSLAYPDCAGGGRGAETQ
# Summary of the method: as §1
# ELF3 = target: T11, ELF3 (Homo sapiens, UniProt P78545 1-371); settings: protein: recombinant; tags: N-terminal GST; dsDNA, one strand shown
# T11 sequence: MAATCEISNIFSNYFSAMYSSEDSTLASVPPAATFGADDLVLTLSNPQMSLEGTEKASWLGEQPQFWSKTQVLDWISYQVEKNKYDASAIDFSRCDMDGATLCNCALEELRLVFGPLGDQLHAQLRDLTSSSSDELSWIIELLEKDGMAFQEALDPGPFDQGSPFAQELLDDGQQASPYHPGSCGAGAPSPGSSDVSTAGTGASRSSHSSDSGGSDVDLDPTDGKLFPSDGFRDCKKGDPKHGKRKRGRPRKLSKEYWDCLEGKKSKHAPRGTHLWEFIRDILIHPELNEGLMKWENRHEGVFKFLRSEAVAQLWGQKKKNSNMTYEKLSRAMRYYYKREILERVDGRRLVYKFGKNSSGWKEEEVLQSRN
# Summary of the method: as §1
# CRX = CRX (Homo sapiens, UniProt O43186 1-299); settings: protein: recombinant; tags: N-terminal GST; dsDNA, one strand shown
# Summary of the method: as §1
# ETV1 = ETV1 (Homo sapiens, UniProt P50549 1-477); settings: protein: recombinant; tags: N-terminal GST; dsDNA, one strand shown
# Summary of the method: as §1
# Chain of ETV5 (P41161 whole entry): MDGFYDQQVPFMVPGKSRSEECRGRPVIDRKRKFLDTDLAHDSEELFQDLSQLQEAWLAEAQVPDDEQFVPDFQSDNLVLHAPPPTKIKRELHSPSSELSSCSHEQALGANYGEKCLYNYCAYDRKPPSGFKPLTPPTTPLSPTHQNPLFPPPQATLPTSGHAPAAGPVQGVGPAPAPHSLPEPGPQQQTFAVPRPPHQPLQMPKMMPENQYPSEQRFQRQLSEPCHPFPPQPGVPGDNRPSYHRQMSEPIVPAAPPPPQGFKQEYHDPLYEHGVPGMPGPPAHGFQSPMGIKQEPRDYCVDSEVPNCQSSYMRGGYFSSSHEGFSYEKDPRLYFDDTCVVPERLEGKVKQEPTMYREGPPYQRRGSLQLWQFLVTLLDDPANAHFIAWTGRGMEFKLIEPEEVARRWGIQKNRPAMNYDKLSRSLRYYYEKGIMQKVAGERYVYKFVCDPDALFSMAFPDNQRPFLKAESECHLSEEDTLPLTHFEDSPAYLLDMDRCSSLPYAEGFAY
# Chain of ELF1 (P32519 whole entry): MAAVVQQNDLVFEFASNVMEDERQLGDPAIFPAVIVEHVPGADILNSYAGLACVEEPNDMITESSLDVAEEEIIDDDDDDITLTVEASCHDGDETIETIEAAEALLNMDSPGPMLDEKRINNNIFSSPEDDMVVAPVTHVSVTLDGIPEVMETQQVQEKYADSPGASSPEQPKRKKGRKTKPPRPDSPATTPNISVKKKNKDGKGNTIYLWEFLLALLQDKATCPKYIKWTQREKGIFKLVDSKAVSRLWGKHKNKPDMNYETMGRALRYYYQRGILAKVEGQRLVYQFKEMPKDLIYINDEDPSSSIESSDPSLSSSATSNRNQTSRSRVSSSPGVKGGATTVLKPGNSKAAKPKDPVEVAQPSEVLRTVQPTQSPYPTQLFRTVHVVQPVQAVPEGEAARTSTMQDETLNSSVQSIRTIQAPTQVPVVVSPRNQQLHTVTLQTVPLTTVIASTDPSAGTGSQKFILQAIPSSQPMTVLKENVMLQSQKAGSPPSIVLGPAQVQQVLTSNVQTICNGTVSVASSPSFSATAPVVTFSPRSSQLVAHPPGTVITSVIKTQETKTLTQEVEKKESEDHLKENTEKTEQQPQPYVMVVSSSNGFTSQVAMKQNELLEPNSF
# Chain of ELF4 (Q99607 whole entry): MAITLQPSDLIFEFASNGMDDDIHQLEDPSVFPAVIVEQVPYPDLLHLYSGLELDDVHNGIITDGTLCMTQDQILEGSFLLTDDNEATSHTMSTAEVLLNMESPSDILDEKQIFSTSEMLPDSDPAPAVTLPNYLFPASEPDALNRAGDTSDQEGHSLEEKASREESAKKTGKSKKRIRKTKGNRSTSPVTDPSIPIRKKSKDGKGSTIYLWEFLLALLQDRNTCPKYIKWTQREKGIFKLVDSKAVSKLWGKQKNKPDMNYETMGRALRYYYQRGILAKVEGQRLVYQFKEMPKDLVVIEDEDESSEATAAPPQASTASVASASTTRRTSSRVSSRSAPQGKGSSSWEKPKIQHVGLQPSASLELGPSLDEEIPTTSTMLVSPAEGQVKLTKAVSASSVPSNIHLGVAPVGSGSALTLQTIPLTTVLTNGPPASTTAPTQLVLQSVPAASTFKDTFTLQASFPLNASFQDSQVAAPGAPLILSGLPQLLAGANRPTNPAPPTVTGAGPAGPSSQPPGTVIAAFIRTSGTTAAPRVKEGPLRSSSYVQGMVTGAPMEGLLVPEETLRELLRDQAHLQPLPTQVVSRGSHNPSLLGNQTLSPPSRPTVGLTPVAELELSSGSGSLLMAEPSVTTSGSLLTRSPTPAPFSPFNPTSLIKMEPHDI
# Chain of CRX (O43186 whole entry): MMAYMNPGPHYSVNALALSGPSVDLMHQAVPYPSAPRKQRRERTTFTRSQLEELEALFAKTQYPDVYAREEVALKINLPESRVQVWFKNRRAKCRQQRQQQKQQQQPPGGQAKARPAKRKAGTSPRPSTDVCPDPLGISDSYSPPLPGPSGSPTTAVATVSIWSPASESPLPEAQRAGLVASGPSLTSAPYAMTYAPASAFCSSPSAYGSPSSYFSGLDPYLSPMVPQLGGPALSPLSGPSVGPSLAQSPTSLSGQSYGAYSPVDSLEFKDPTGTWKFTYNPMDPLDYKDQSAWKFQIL
# Chain of HSF1 (Q00613 whole entry): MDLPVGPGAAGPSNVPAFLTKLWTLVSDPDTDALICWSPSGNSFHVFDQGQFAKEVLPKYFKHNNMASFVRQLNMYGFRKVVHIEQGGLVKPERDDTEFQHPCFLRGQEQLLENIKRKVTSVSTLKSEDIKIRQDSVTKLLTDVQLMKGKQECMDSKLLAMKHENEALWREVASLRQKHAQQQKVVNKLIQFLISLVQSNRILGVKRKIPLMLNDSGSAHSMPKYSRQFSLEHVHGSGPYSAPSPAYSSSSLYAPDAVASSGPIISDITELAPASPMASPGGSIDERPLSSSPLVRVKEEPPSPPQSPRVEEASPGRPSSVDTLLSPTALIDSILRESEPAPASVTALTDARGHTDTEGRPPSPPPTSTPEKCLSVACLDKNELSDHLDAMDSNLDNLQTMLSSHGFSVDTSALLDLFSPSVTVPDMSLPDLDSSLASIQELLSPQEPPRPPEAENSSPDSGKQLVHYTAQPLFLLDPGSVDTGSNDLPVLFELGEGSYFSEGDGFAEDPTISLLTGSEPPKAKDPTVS
# Chain of SPIB (Q01892 whole entry): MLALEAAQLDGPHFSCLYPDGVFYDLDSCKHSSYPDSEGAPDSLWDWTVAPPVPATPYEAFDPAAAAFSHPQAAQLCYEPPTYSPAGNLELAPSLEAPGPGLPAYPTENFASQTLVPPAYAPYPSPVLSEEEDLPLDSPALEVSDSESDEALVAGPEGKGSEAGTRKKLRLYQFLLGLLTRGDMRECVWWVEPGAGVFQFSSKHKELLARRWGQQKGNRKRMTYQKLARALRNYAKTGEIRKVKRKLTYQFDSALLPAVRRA
# Chain of ETV1 (P50549 whole entry): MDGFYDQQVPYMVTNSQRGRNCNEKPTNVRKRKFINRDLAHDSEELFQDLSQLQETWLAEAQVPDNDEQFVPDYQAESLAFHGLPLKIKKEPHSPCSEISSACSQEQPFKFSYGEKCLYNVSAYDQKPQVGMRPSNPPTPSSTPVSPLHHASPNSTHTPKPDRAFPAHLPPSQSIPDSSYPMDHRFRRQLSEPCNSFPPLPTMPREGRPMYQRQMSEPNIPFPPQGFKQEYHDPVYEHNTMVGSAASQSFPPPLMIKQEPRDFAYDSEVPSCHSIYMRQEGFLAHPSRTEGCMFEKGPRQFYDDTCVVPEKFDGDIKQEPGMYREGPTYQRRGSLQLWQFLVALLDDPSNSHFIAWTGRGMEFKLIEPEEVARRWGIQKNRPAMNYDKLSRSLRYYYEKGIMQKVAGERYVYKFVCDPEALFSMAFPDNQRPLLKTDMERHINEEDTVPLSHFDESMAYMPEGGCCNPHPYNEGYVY
sequence,measurement,setting,value
TCCTAT,binding signal,FLI1,"1.62 fold enrichment (6-mer frequency, TF over GST control)"
same,binding signal,ELK1,"1.56 fold enrichment (6-mer frequency, TF over GST control)"
same,binding signal,GABPA,"1.58 fold enrichment (6-mer frequency, TF over GST control)"
same,binding signal,ERG,"1.45 fold enrichment (6-mer frequency, TF over GST control)"
same,binding signal,ELF1,"1.46 fold enrichment (6-mer frequency, TF over GST control)"
same,binding signal,EHF,"1.5 fold enrichment (6-mer frequency, TF over GST control)"
same,binding signal,SPI1,"1.44 fold enrichment (6-mer frequency, TF over GST control)"
same,binding signal,SPIB,"1.6 fold enrichment (6-mer frequency, TF over GST control)"
same,binding signal,ELK3,"1.47 fold enrichment (6-mer frequency, TF over GST control)"
same,binding signal,FEV,"1.41 fold enrichment (6-mer frequency, TF over GST control)"
same,binding signal,ETV5,"1.47 fold enrichment (6-mer frequency, TF over GST control)"
same,binding signal,HSF1,"1.41 fold enrichment (6-mer frequency, TF over GST control)"
same,binding signal,SPIC,"1.68 fold enrichment (6-mer frequency, TF over GST control)"
same,binding signal,ELF4,"1.46 fold enrichment (6-mer frequency, TF over GST control)"
same,binding signal,ELK4,"1.49 fold enrichment (6-mer frequency, TF over GST control)"
same,binding signal,ETV2,"1.56 fold enrichment (6-mer frequency, TF over GST control)"
same,binding signal,ELF3,"1.74 fold enrichment (6-mer frequency, TF over GST control)"
same,binding signal,CRX,"1.68 fold enrichment (6-mer frequency, TF over GST control)"
same,binding signal,ETV1,"1.57 fold enrichment (6-mer frequency, TF over GST control)"
